The entries come from a sample that favours hits as a whole.
Giardia FBPA inh: blocks Giardia fructose-bisphosphate aldolase activity. purified Giardia FBPA. 0.71% of 290,000 active. Potency, µM (titrated, usually from 59.6 µM), for the others: at the top dose activity, negative = inhibition, actives largely listed as inhibitors; also: potency is read from the fitted curve at half-maximal effect; % is scaled to controls: 0 for no effect and ±100 for the full control effect; nearly all actives have a fitted effect of over 55% in size
Target sequence (A8B2U2 whole entry, looked up): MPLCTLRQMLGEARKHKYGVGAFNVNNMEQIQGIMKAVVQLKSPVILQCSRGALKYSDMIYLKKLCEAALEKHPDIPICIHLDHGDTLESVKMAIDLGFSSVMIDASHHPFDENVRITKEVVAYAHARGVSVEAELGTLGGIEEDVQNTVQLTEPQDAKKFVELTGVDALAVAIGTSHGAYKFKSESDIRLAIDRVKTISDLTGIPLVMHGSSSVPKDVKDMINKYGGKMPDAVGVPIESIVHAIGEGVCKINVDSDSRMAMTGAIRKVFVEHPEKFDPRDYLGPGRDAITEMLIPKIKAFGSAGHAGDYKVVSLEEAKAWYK
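Giardia FBPA (40 nM reagent) was preincubated 10 min at RT with compound (up to 57.5 uM final), then substrate plus GAPDH/TPI/NAD/arsenate coupling system with diaphorase/resazurin was added; resorufin fluorescence (525/598 nm) was read after 20 min.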
CHX counter: affects cycloheximide protein synthesis inhibition readout, counter-screen | cell reporter, cycloheximide protein synthesis inhibition counterscreen | max response, % | 12% of 300,000 active; in the data active = max response mostly above about 13%, no sharp cut-off; inactive = mostly below about 14%; also: read at 38.3 µM for the half of the compounds with a filed dose; 0% is about no effect
Tb PYK inh: T. brucei pyruvate kinase inhibition; TbPYK enzyme, Kinase-Glo Plus ATP luminescence, 45 min; Potency, µM (highest dose often 76.8 µM), for inactives: at the highest dose activity, negative = inhibition, usual class: inhibitors; 0.12% of 410,000 active; also: potency is read from the fitted curve at half-maximal effect; % is scaled to controls: 0 for no effect and ±100 for the full control effect; nearly all actives have a fitted effect of over 50% in size
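Luminescent Kinase-Glo Plus end-point after 45 min room-temperature reaction of T. brucei pyruvate kinase started with 130 uM ADP (final). Buffer TEA 50 mM pH 7.2 with KCl, MgCl2, BSA, Tween-20; titration-based qHTS with fitted concentration-effect curves.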
Shiga toxin inh: Shiga toxin inhibition | Vero cells, Shiga toxin protein synthesis inhibition reporter | inhibition, % at 38.7 µM | 9.2% of 290,000 active | AID 2315; in the data active = inhibition mostly above about 28%, no sharp cut-off; inactive = mostly below about 43%; also: 0% is about no effect
Sm TGR inh: S. mansoni TGR enzyme inhibition | purified TGR, DTNB reduction, TNB absorbance 405 nm | Q962Y6 | 3% of 360,000 active | Potency, µM (doses to about 114 µM), for the others: at the highest dose activity change, negative = inhibition, usual class: inhibitors; also: potency is read from the fitted curve at half-maximal effect; % is scaled to controls: 0 for no effect and ±100 for the full control effect; nearly all actives have a fitted effect of over 60% in size
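TGR 20 nM + NADPH 100 uM (dispensed conc.), cpd preinc 15 min RT; start with NADPH (500 uM addition) then DTNB (15 mM addition). Kinetic TNB absorbance, 405 nm filter. Four-parameter Hill fit across titration.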
LmPK inhibitor: LmPK (Leishmania mexicana) enzyme inhibition; 0.37% of 290,000 active; Q27686; Potency, µM (highest dose often 57.5 µM), for the others: top-dose activity change, negative = inhibition, most hits filed as inhibitors; purified LmPK, Kinase-Glo ATP luminescence, 1 h; also: potency is read from the fitted curve at half-maximal effect; % is scaled to controls: 0 for no effect and ±100 for the full control effect
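qHTS format; LmPK 0.1 nM; substrates PEP 0.5 mM and ADP 0.1 mM. One-hour room-temperature incubation, then coupled luciferase luminescence; 0.5 nM enzyme wells mark activation.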
* = called active by the depositor; u = inconclusive; x = not tested or not shown; + = active, no number; ! = not confirmed by another sample; [ ] = another dose, or the depositor's remark. Unless noted, calls follow the shape of the dose curve; as a rule, active = well fitted curve in the direction sought with a large enough effect; inconclusive = small, poorly fitted or top-dose-only effect, or another doubt; inactive = no such curve, though single readings can be large; an effect the other way counts as inactive or inconclusive.

SMILES	Giardia FBPA inh	CHX counter	Tb PYK inh	Shiga toxin inh	Sm TGR inh	LmPK inhibitor
CC(/C=C/c1ccc2c(c1)OCO2)=N\NC(=O)c1ccccc1	-9%	41*	1%	152*	-5%	2%[11.5 µM]
O=C(CCn1c(=O)oc2ccccc21)N1CCOCC1	-2%	-5	0%	-4	8%	5%
Cc1ccc(-n2c(C)cc(C(=O)CSc3nnnn3C)c2C)cc1	-26%	53*	-3%	66*	-34%	-22%
Cc1cc(C)n(CCc2nc3c4ccccc4nc(N4CCN(c5ccccc5)CC4)n3n2)n1	x	x	-1%	x	0%	x
N#CC1=C2SCN(Cc3ccco3)CN2C(=O)CC1c1ccc(Cl)cc1 (stereo not drawn)	u	-7	u	34	-3%	-4%
NC(=O)CSc1nnc(-c2cccnc2)n1Cc1ccccc1	0%	-1	6%	-9	-1%	0%
CCOC(=O)c1cnc(Nc2nc3ccccc3o2)nc1C	-1%	36*	u	68*	1%	14µM*
N/C(=N/OCC(=O)Nc1cccc2ccccc12)c1nonc1N	-1%	-2	1%	-8	-2%	0%
CCOc1cc(/C=N/NC(=O)COc2ccc(C)cc2)ccc1OC(=O)c1cccs1	-1%	-3	-6%	1	12%	3%
O=C(Nc1ccc(F)c(Cl)c1)c1csc(COCCO)n1	x	x	1%	x	x	x
CCOC(=O)/C(C#N)=C/c1ccc(OCC(=O)Nc2ccc(C)c(C)c2)c(OC)c1	-3%	-1	-1%	17	5%	-4%
Cc1cc(OC(=O)N(C)C)nc(-c2ccc(C)c(Cl)c2)n1	5%	15	-2%	39*	-2%	5%
CCCCNC(=O)CS(=O)Cc1nc(-c2cccc(Cl)c2)oc1C (stereo not drawn)	-4%	-12	-7%	-23	32µM*	2%
COc1ccc(C2CC(=O)N3CN(C4CCCCC4)CSC3=C2C#N)c(OC)c1 (stereo not drawn)	x	x	18µM*	x	3.2µM*	x
Cc1cc(C)c2sc(N)nc2c1	-3%	-4	1%	8	3%	-2%
O=C(Nc1nnc(CC(=O)N2CCOCC2)s1)C1COc2ccccc2O1 (stereo not drawn)	1%	-7	2%	-10	5%	-1%
N#C/C(=C\c1ccc(O)cc1)c1nc2ccccc2o1	9%	37*	4%	117*	5%	-1%
COc1ccc(-c2ccc(=O)n(Cc3ccccc3)n2)cc1	10%	21*	-1%	28*	12%	0%
CC(=O)c1ccc(NC(=O)CSc2nc(-c3cccc(F)c3)nc3c2c(=O)n(C)c(=O)n3C)cc1	x	x	-7%	x	0%	x
CCOc1cccc(OCCNC2CCCC2)c1	u	-3	-13%	1	6%	3%
CC(=O)c1ccc2c(c1)C1C=CCC1C(C(=O)O)N2 (stereo not drawn)	0%	5	-20%	-2	u	-20%
CC1CC(C)CN(C(=O)/C=C/c2ccc([N+](=O)[O-])s2)C1 (stereo not drawn)	-19%	5	0%	50	13µM*	4%
CCc1ccc(Nc2ncc3c(n2)CC(C)(C)CC3=O)cc1	12%	57*	-2%	75*	0%	2%
CCCCN(C)C(=O)CCC(=O)Nc1ccc2nc(N3CCOCC3)cc(C)c2c1	-19%	29*	0%	20	2%	4%
COc1cc(Cl)c(C)cc1NC(=O)C1CCCN(c2ncnc3onc(-c4ccc(F)cc4)c23)C1 (stereo not drawn)	x	x	-7%	x	5%	x
SMILES	Giardia FBPA inh	CHX counter	Tb PYK inh	Shiga toxin inh	Sm TGR inh	LmPK inhibitor
COc1cc(=O)n(C)c2c(OC[C@@H](O)C(C)(C)O)cccc12	-1%[21.7 µM]	x	x	x	x	x
O=C(N/N=C/C=C/c1ccccc1)c1ccncc1	u	0	6%	-20	-7%	-1%
Cc1ccc2nc(-c3ccc(NC(=S)NC4CC(C)(C)NC(C)(C)C4)cc3)sc2c1	2%	12	5%	57	-27%	8%
O=C(Oc1ccc(Oc2ccccc2)cc1)N1CCC(O)CC1	-9%	52*	-16%	60*	1%	-3%
COc1cc(OC)c(OC)cc1CNc1cc(C)ccc1OC	-13%	-2	-6%	22	40µM*	-1%
O=C(CSc1nnc(-c2ccc(OC(F)F)cc2)o1)N1CCOCC1	1%	21*	4%	82*	2%	-4%
Cc1cc(N/N=C2/CCCc3ccccc32)nc2ccccc12	-11%	54*	1%	57*	11%	-4%
O=c1c2ccccc2cnn1-c1ccc(Br)cc1	4%	57*	4%	65*	-30%	-6%
COC(=O)c1ccc(N/C=C/C(=O)c2ccc(OC)c(OC)c2)cc1	-1%	8	1%	-9	-13%	3%
CC(C)c1nc2cc(C(=O)N3CCN(c4cnccn4)CC3)ccc2o1	x	27*	-2%	51	-7%	-10%
COC(=O)C(C)n1cnc2c(nnn2-c2ccc(OC)cc2)c1=O (stereo not drawn)	1%	-1	-2%	-25	30%	2%
O=C(CNc1cccc([N+](=O)[O-])c1)N/N=C/c1ccc([N+](=O)[O-])o1	-1%	-1	-1%	-7	x	-1%
O=S(=O)(c1ccc(Cl)nc1)N1CCN(c2ncccn2)CC1	7%	1	-11%	15	-2%	5%
COCCNC(=O)/C(C#N)=C/c1cccs1	-3%	14*	1%	31	1%	1%
Nc1c(C=C2C=CC(=O)C=C2)c(=O)nc2snc(SCc3ccccc3)n12	26%	33*	0%	47*	1%	2%
O=C(CSc1nc2c([nH]c3ccccc32)c(=O)n1-c1cccc(Cl)c1)N1CCc2ccccc21	x	x	-6%	x	3%	x
COCC1CCN(C(=O)CCc2nnc(CCCCc3ccccc3)o2)CC1	3%	-2	-19%	7	-1%	1%
COc1ccc(-c2ccc(=O)n(Cc3cccc(Cl)c3)n2)cc1	1%	9	-15%	-8	0%	10%
COc1ccc(OCc2cc(C(=O)NC(C)Cn3cncn3)no2)c(Cl)c1 (stereo not drawn)	x	40*	4%	62*	-14%	-4%
Cc1ccc(C2C=C(c3ccc(Cl)cc3)Nc3nc(NS(=O)(=O)c4ccccc4)nn32)cc1 (stereo not drawn)	x	x	3%	x	32µM*	x
Cc1ccc(-n2nc3ccc(N)cc3n2)c(C)c1	-14%	17*	-5%	x	7%	1%
COc1ccc(OC)c(S(=O)(=O)NCC(c2cccs2)S(=O)(=O)c2ccc(F)cc2)c1 (stereo not drawn)	x	x	2%	x	0.32µM*	x
O=C(Nc1ccccc1)c1ccc(Br)o1	-11%[89.2 µM]	44*	-6%	+!	4%	-23%
COc1ccc(CN2CN(S(=O)(=O)c3ccccc3)c3nc4ccccc4nc32)cc1	-14%	33*	-1%	112*	0%	0%
CN(C)C=Nc1ncc2c([nH]c3ccccc32)c1C#N	-7%	50*	-2%	36	-6%	-3%
Nc1nc(Nc2ccc(Cl)cc2)nc(NCCO)c1[N+](=O)[O-]	-10%	1	4%	20	-5%	1%

Screening data from PubChem BioAssay.
